An excerpt weighted towards active compounds, which were near 3% of everything screened.
Sm TGR inh = inhibitors of Schistosoma mansoni thioredoxin glutathione reductase. Q962Y6. purified TGR, DTNB reduction, TNB absorbance 405 nm. Potency, µM (titrated, usually from 114 µM), for inactives: top-dose activity change, negative = inhibition, usual class: inhibitors. hit rate 3% among 360,000; also: nearly all actives have a fitted effect of over 60% in size
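TGR 20 nM + NADPH 100 uM (dispensed conc.), cpd preinc 15 min RT; start with NADPH (500 uM addition) then DTNB (15 mM addition). Kinetic TNB absorbance, 405 nm filter. Four-parameter Hill fit across titration.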
RE007 growth inh = less growth of the S. pombe RE007 Vpr strain; hit rate 0.21% among 360,000; S. pombe RE007 Vpr strain, BacTiter-Glo ATP luminescence, 24 h; Potency, µM (highest dose often 92.2 µM), for the others: at the top dose activity change, negative = less growth, usual class: inhibitors; active = well fitted falling curve with a large enough effect; inconclusive = small, poorly fitted or top-dose-only effect; inactive = no such curve, though single readings can be large or run the other way; also: nearly all actives have a fitted effect of over 50% in size
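Fission yeast RE007 carrying one integrated HIV-1 vpr copy, seeded at OD 0.01 in PMG+AL medium with 23 nL pinned compound. Grown 24 h at 30 degrees; viability read by BacTiter-Glo luminescence after 5 min.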
Tb PYK inh = blocks Trypanosoma brucei pyruvate kinase | Q57TT1 | TbPYK enzyme, Kinase-Glo Plus ATP luminescence, 45 min | Potency, µM (doses to about 76.8 µM), without a hit: at the top dose activity, negative = inhibition, usual class: inhibitors | hit rate 0.12% among 410,000 | AID 624173; also: nearly all actives have a fitted effect of over 50% in size
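Screened from lowest to highest concentration, compounds were pinned into TbPYK/substrate mixtures, and ADP (130 uM final) was added. Plates sat at room temperature for 45 min prior to Kinase-Glo Plus detection by luminescence.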
LmPK inh = inhibitors of Leishmania mexicana pyruvate kinase; hit rate 0.37% among 290,000; Potency, µM (highest dose often 57.5 µM), without a hit: at the top dose activity change, negative = inhibition, usual class: inhibitors; AID 1721; purified LmPK, Kinase-Glo ATP luminescence, 1 h
Target sequence (Q27686 whole entry, looked up): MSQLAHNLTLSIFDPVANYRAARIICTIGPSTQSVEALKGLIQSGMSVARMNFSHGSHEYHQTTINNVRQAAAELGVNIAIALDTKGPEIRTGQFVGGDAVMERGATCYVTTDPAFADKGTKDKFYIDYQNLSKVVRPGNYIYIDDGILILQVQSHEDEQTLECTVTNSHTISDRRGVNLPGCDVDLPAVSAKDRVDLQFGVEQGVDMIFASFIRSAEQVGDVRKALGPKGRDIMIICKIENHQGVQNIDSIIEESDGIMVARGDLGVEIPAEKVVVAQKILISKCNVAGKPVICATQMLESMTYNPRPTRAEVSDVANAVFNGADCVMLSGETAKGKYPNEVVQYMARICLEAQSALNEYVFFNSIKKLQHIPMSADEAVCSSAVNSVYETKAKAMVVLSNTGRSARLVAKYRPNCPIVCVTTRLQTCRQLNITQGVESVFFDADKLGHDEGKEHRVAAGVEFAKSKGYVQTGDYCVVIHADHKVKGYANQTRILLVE
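In 50 mM imidazole pH 7.2 with 7 mM MgCl2, LmPK (0.1 nM) turned over PEP (0.5 mM) and ADP (0.1 mM) for 1 h at room temperature. Luciferase read-out of ATP.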
* marks the source's active call; other numbers are inactive results; [ ] = dose if it differs, or a comment. Unless noted, calls follow the shape of the dose curve; as a rule, active = well fitted curve in the direction sought with a large enough effect; inconclusive = small, poorly fitted or top-dose-only effect, or another doubt; inactive = no such curve, though single readings can be large; an effect the other way counts as inactive or inconclusive. % is scaled to controls: 0 for no effect and ±100 for the full control effect; potency is read from the fitted curve at half-maximal effect.

For Cc1ccc(NC(=O)CN(C)S(=O)(=O)c2ccc3nc(C)sc3c2)c(C)c1 the results were Sm TGR inh 4.6% and Tb PYK inh 0.8%.
For Cc1ccc(C2=CC(c3ccc(C)cc3)n3ncnc3N2)cc1 (stereo not drawn) the results were RE007 growth inh -24.3% and Tb PYK inh -11.7%.
For CCCOc1ccc(N2C(=O)CC(N3CCN(c4nc5ccccc5s4)CC3)C2=O)cc1 (stereo not drawn) the results were Sm TGR inh 39.8µM*, RE007 growth inh inconclusive, Tb PYK inh 0.9% and LmPK inh -3.4%.
For CCOC(=O)C1CCN(C(c2ccccc2)c2c(O)cc(C)n(Cc3ccco3)c2=O)CC1 (stereo not drawn) the results were Sm TGR inh 8.91µM* and Tb PYK inh 7.9%.
Screening N#Cc1ccccc1NC(=O)COC(=O)c1cccs1 returned RE007 growth inh -9.7% and Tb PYK inh 3.6%.
CCc1nc2c(cnn2-c2ccc(Cl)cc2)c(=O)n1-c1ccc(OC)c(Cl)c1 was read as Sm TGR inh 3.7% and Tb PYK inh -3.4%.
O=C(NCc1ccccc1F)C1CCN(Cc2cc3ccccc3n2Cc2cccc(Cl)c2)CC1 was read as Sm TGR inh 12.6µM* and Tb PYK inh -5.5%.
For COc1cccc(/C=N/N2C(=O)CSC2=S)c1O the results were Sm TGR inh 5.62µM*, RE007 growth inh 4.8%, Tb PYK inh inconclusive and LmPK inh -13.5%.
For O=C(CSc1cn(CCNC(=O)c2c(F)cccc2F)c2ccccc12)Nc1ccc2c(c1)OCCO2 the results were Sm TGR inh 1.4% and Tb PYK inh 0.1%.
Cc1cccc(N2CCN(C(=O)c3c(C)oc4nc(C)nc(N5CCCC5)c34)CC2C)c1 (stereo not drawn) was read as Sm TGR inh 0.8% and Tb PYK inh -6.8%.
Screening O=[N+]([O-])c1ccc(NC(=S)N/C(=N/CS(=O)(=O)c2ccccc2)c2ccccc2)cc1 returned Sm TGR inh 20µM*, RE007 growth inh -8.7%, Tb PYK inh -4.5% and LmPK inh 0.3%.
For Cc1ccccc1-n1c(-c2csc(C)c2C)n[nH]c1=S the results were Sm TGR inh -0.1%, RE007 growth inh 14.1%, Tb PYK inh inconclusive and LmPK inh 7.94µM*.
Screening COc1cc(OC)cc(C(=O)Nc2ccc(NC(=O)c3ccco3)c(C)c2)c1 returned Sm TGR inh 39.8µM*, RE007 growth inh -15.1%, Tb PYK inh -17.1% and LmPK inh inconclusive.
`N#Cc1ccc(OC(=O)c2cc(-c3ccc(Cl)cc3)on2)cc1` gave Sm TGR inh -3.3% and Tb PYK inh -3.1%.
For O=C(Nc1cc(N2CCOCC2)ncn1)NC1(C(F)(F)F)Oc2ccccc2O1 the results were Sm TGR inh 12.6µM*, RE007 growth inh -15.4%, Tb PYK inh -3.0% and LmPK inh -3.7%.
COc1ccc(NC(=O)N2CCCC3(CCN(S(=O)(=O)c4ccccc4)CC3)C2)cc1 was read as Tb PYK inh 0.8%.
For C/C=C\C=C/C(=O)Nc1cccc(C2=NOC3(C2)C[C@H](C(N)=O)N(C(=O)c2ccc(OC)cc2)C3)c1 (stereo partly drawn) the results were Sm TGR inh 1.78µM*, RE007 growth inh 3.5%, Tb PYK inh -28.8% and LmPK inh 0.0%.
For Cc1noc2ncnc(N3CCCC(C(=O)Nc4cccc(C(F)(F)F)c4)C3)c12 (stereo not drawn) the results were Sm TGR inh 2.5% and Tb PYK inh -4.1%.
Screening c1ccc(-c2n[nH]c(-c3ccccn3)n2)cc1 returned Sm TGR inh 4.6%, RE007 growth inh -26.5%, Tb PYK inh -7.4% and LmPK inh inconclusive.
Cc1ccc2oc(-c3cccc(N)c3)nc2c1 was read as Sm TGR inh -1.6%, RE007 growth inh 31.6µM*, Tb PYK inh -12.0% and LmPK inh -22.0%.
N#Cc1c(N)n(-c2ccccc2)c(=O)c2cc([N+](=O)[O-])ccc12 was read as RE007 growth inh 5.4%, Tb PYK inh 2.9% and LmPK inh 1.3%.
For CCN(C(=O)CSc1nnc(-c2cc(OC)c(OC)c(OC)c2)o1)c1ccccc1 the results were Sm TGR inh 20µM* and Tb PYK inh -1.8%.
`CN[C@H](C)Cc1ccccc1` gave Tb PYK inh -9.6%[157 µM].
`Fc1ccc(NC(=S)Nc2ccc(Cl)cc2Cl)cc1` gave Sm TGR inh 25.1µM*, RE007 growth inh -8.6%, Tb PYK inh 6.8% and LmPK inh -0.5%.
Screening O=C(NCc1cccnc1)c1nn(-c2ccc(F)cc2)nc1CO returned Sm TGR inh -1.9% and Tb PYK inh 8.0%.
`O=C(NCc1ccccc1Cl)c1cnc(N2CCCCC2)c2ccccc12` gave Sm TGR inh 9.6% and Tb PYK inh 3.7%.
For CCN(CC)CCCN(c1ccccc1)C1Cc2ccccc2C1 the results were Tb PYK inh -3.9%.
COc1cc(NS(=O)(=O)c2ccc(NC(=S)NC(=O)c3cccs3)cc2)nc(OC)n1 was read as Sm TGR inh 22.4µM*, RE007 growth inh inconclusive, Tb PYK inh -9.5% and LmPK inh 11.0%.
Screening CCCn1c(N/N=C\C=C\c2ccccc2)nc2c1c(=O)[nH]c(=O)n2C returned Sm TGR inh inconclusive, RE007 growth inh 8.1%, Tb PYK inh 3.5% and LmPK inh 0.5%.
`C#CCOCCOCCOCCNc1nc(N2CCN(C(=O)CCCCCCCCCCNC(=O)Cn3cc(C[C@@H](C)O)nn3)CC2)nc(N2CCN(C(=O)CCCCCCCCCCNC(=O)[C@@H](CCC(=O)O)n3cc(CCCCCN)nn3)CC2)n1` gave Sm TGR inh -16.9%, RE007 growth inh 5.1% and Tb PYK inh 2.6%.
For C=CCN1C(=O)/C(=C\c2ccco2)C(C(=O)OC)=C1C the results were Sm TGR inh 39.8µM*, RE007 growth inh -14.8%, Tb PYK inh -3.4% and LmPK inh 5.6%.
Screening Cc1ccc(N2C(=O)C3CCCN3C2=S)cc1C (stereo not drawn) returned Sm TGR inh 9.8%, RE007 growth inh 1.9%, Tb PYK inh 15.6% and LmPK inh -6.5%.
`Cc1ccc(NC(=O)/C=C/c2ccco2)cc1F` gave Sm TGR inh 14.1µM* and Tb PYK inh -3.4%.
For CCN(CCCNC(=O)c1cc2c(=O)[nH]c3ccc(C)cc3c2s1)Cc1ccccc1 the results were Sm TGR inh inconclusive and Tb PYK inh -6.2%.
`Cc1cccc(N2C(=O)CC(Sc3ncn[nH]3)C2=O)c1` (stereo not drawn) gave Sm TGR inh 7.08µM*, RE007 growth inh inconclusive, Tb PYK inh -16.3% and LmPK inh 15.4%.
`CC(C)COC(=O)N1CCCCC1c1cc(C(=O)Nc2ccccc2)no1` (stereo not drawn) gave RE007 growth inh -0.5% and Tb PYK inh 0.6%.
Screening COc1ccc(N(C)C(=S)Nc2ccc3nc(C)c(C)nc3c2)cc1 returned Sm TGR inh 56.2µM*, RE007 growth inh -1.5%, Tb PYK inh -23.7% and LmPK inh -4.0%.

High-throughput results as filed in PubChem.
